Results on 40 compounds are retold here after PubChem BioAssay (NCI).

“And” between values parts separate entries of the source, which are not always exact repeats. Equal entries are not always repeated. Compounds without any hit were thinned out: in the full panel of roughly 83,000, 20% have a hit.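 Results are percent growth after 48 hours of single-concentration exposure. 100 means growth as in untreated cells, lower positive values show inhibition; negative values down to -100 show cell death.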 Values without a mark were called inactive. The source made the active and inactive calls. Rule for the calls: active = growth percent below 10; inactive = the rest.

The subject of this assay is MDA-MB-468 breast. Description: NCI-60 one-dose screen, 48 h (100 = growth as untreated, 0 = no growth, -100 = all killed). As to conditions: 10 µM unless noted.
Take `O=C(CCNNC(=O)c1ccncc1)NCc1ccccc1`: the growth was 75%.

For `Clc1cnc(Nc2ccc(OCCN3CCCC3)cc2)nc1NCc1ccco1`, the growth is 16.6%.

Take `Cc1cc(C(C)(C)C)cc(C)c1Br`: the growth is 113%.

As to `CC1c2ccccc2N(S(=O)(=O)c2ccccc2)C1C` (stereo not given), the growth was 37.9%.

Turning to `CN(C)C(=S)SCN1C(=O)c2ccc([N+](=O)[O-])cc2S1(=O)=O`, the growth was 88.4%.

In the case of `CCOc1nc(-c2ccccc2)cc2c(O)c(C(=O)NCCCO)[nH]c(=O)c12`, the growth is 95%.

Turning to `COC(=O)C1=COC(C)C2C[n+]3ccc4c([nH]c5ccccc54)c3CC12` (stereo not given), the growth was 94.2% and 85.8%.

Consider `O=C(O)Cc1ccc(O)c(O)c1`, for which the growth is 86%.

With `C#CCNC(=O)[C@]1(C)CC[C@]2(C)CC[C@@H]3C(=CC[C@H]4[C@@]3(C)CC[C@H]3C(C)(C)C(=O)CC[C@]43C)[C@@H]2C1`, the growth is 104%.

Regarding `CCCCNC(=O)Oc1ccc(/C(=C(/C)Cc2ccc(OC)cc2)c2ccc(OCCN3CCCCCC3)cc2)cc1`, the growth is 69.2%.

For the compound `O=C(NCc1ccc(Cn2c(=O)sn(-c3ccccc3)c2=O)cc1)OCc1ccc2c(Br)cc(Br)c(O)c2n1`, the growth is -67.5% (active).

On to `Cn1cnc([N+](=O)[O-])c1Sc1nnc(-c2ccccc2)c(-c2ccccc2)n1`, for which the growth is 64.8%.

Regarding `CN1CCN(Cc2ccc(NC(=O)c3cncc(C#Cc4ccc(N)nc4)c3)cc2C(F)(F)F)CC1`, the growth was -8.99% (active).

Turning to `COc1cc(NC(=O)c2sc3nc4c(cc3c2N)C(O)CCC4)cc(OC)c1` (stereo not given), the growth was 54%.

As to `Nc1cc(Br)c(-c2nn3c(CCC(=O)c4nc5ccccc5[nH]4)nnc3s2)c(Br)c1`, the growth is 91.8%.

Regarding `Cc1[nH]n(C(N)=S)c(=O)c1N=Nc1ccc(F)c(Cl)c1`, the growth is 154%.

Take `COc1cc(Cl)cc(-c2nn(-c3cccc(NC(=O)Nc4cc(C(F)(F)F)cc(C(F)(F)F)c4)c3)cc2-c2ccncc2)c1`: the growth was -2.95% (active).

For `COc1cc(C(=O)/C=C/c2cc(-c3cc(OC)c(OC)c(OC)c3)n[nH]2)cc(OC)c1OC`, the growth was -79% (active).

As to `N#CC1c2ccccc2C=CN1C(=O)N(c1ccccc1)c1ccccc1` (stereo not given), the growth is 5.11% (active).

Turning to `COc1ccccc1NC1=C(Cl)C(=O)c2nc(C)ccc2C1=O`, the growth was -79.7% (active).

As for `CCN(CC)c1ccc2c(c1)Oc1nc(N)c(C#N)c(N)c1C2Sc1ccc(OC)cc1` (stereo not given), the growth is -35.3% (active).

Regarding `NC(=O)c1cc(Cl)ccc1NC(=O)COc1ccccc1`, the growth was 21%.

`O=C(COc1ccc(/C=C2\Cc3ccc(Cl)cc3C2=O)cc1)Nc1nc2ccccc2s1`: the growth was 109%.

Regarding `O=C(/C=C/C12c3ccccc3C(c3ccccc31)C1C(=O)NC(=O)C12)c1ccc(Cl)cc1Cl` (stereo not given), the growth is 23.8%.

Take `CCN(CC)c1ccc(-c2cc(-c3cc(OC)c(OC)c(OC)c3)nc(N3CCOCC3)c2C#N)cc1`: the growth is 32.9%.

For `O=C(c1ccncc1)N1N=C(c2ccc(Cl)cc2)CC1c1c[nH]c2ccccc12` (stereo not given), the growth was 102%.

Regarding `Cc1ccc(/C=C(\C#N)n2nc3cccc(F)c3n2)cc1`, the growth was 85.2%.

For the compound `O=C1CC(c2ccc3c(c2)OCO3)Nc2cc3c(cc21)OCO3` (stereo not given), the growth is -11.3% (active).

On to `CCOC(=O)c1ccc(NCCC(=O)O)cc1`, for which the growth was 95.5%.

For the compound `Cc1nc(Nc2n[nH]c3c2CN(C(=O)N[C@H](CN(C)C)c2ccccc2)C3(C)C)c2sccc2n1`, the growth is -44.3% (active).

For `CCCCNC(=O)Oc1ccc(/C(=C(\C)c2ccccc2)c2ccc(OCCN3CCCCC3)cc2)cc1`, the growth is 66.8%.

Regarding `Clc1ccc(-c2c3ccc(=[N+]4CCCCC4)cc-3oc3cc(N4CCCCC4)ccc23)cc1`, the growth was -87.4% (active).

As to `COc1ccc(CN2CCc3c(Cl)nc(N)nc3C2=O)c(OC)c1`, the growth is 12% [100 µM].

In the case of `COc1cccc(-c2ccc3c(c2)C2CCN(Cc4ccccc4)C3C2)c1` (stereo not given), the growth is 67.9%.

As for `COc1ccc(C2=CN3CC=CCC3CC2=O)cc1` (stereo not given), the growth is 107%.

In the case of `O=C(N/N=C/[C@@H](O)[C@H](O)[C@H](O)CO)c1ccc(NC(=O)c2cccnc2)cc1`, the growth was 101%.

As to `CCCNCC(=O)Nc1ccc(C(=O)OC(C)(C)CC)cc1`, the growth is 102%.

Take `CCSc1nnc2n(Cc3ccccc3)c(=O)c3c(C)c(C(N)=O)sc3n12`: the growth is 101%.

As to `O=C(NN1C(=O)CSC1c1ccc(Cl)cc1)c1[nH]c2ccc(F)cc2c1-c1ccccc1` (stereo not given), the growth was 69.3%.

Take `COc1cccc2c1O/C(=C\c1c([N+](=O)[O-])ncn1C)C2=O`: the growth is 101%.
